As usually defined, the AC50 is the midpoint of the concentration-response curve, whichever way the signal moves.

Molecules are shown by their SMILES. Out of some 16,000 compounds screened, about 4,000 (25%) were called active. Inconclusive results (about 26%) are left out. Calls follow the shape of the dose curve; as a rule, active = well fitted curve in the direction sought with a large enough effect; inconclusive = small, poorly fitted or top-dose-only effect, or effect the other way; inactive = no such curve, though single readings can be large or run the other way. Only a sample is shown.
% is scaled to controls: 0 for no effect and ±100 for the full control effect.

Cytochrome P450 2C9 (Homo sapiens), sequence (P11712 whole entry, looked up): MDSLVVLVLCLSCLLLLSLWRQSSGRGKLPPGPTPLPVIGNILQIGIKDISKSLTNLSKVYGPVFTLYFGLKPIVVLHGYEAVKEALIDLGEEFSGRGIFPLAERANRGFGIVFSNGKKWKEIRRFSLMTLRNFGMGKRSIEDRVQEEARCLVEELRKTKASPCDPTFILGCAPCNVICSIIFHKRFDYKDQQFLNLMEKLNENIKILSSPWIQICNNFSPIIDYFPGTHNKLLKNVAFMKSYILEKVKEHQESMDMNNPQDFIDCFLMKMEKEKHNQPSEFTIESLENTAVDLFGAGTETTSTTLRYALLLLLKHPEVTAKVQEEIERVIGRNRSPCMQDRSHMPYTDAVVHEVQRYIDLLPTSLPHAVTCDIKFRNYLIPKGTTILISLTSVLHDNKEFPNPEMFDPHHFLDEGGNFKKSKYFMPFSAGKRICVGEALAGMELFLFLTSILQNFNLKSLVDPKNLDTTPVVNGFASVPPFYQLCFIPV

The experiment concerns the target Cytochrome P450 2C9 (Homo sapiens) (UniProt P11712). The experiment is described as follows: Cytochrome panel assay with activity outcomes. The settings on record: recombinant CYP, pro-luciferin dealkylation, luminescence, p450-cyp2c9; series mostly up to 57.1 µM; activity, negative = inhibition: at the top concentration. On the procedure: The P450 gene superfamily is involved in the metabolism and clearance of xenobiotics. This assay used various human CYP P450 isozymes to measure the dealkylation of various pro-luciferin substrates to luciferin. The luciferin is then measured by luminescence after the addition of a luciferase detection reagent. Pro-luciferin substrate concentration in the assay was equal to its KM for its CYP P450 isozyme. Inhibitors and some substrates limit the production of luciferin, and decrease measured luminescence.
NCGC Assay Protocol Summary:
1, Reagent, 2 uL, Isozyme and Pro-Luciferin
2, Library compounds, 23 nl, 40 uM to 0.24 nM dilution series
3, Controls, 23 nl, Isozyme specific inhibitor
4, Reagent, 2 uL, NADPH regeneration solution
5, Incubation time, 60 min, Isozyme specific temperature
6, Reagent, 4ul, Detection reagent
7, Incubation time, 20 min, Isozyme specific temperature
8, Detection, 1 sec, ViewLux luminescent read
The luciferase-based P450-GloTM Screening Systems were obtained from Promega (Madison, WI) for CYP 1A2 (V9770), CYP 2C9 (V9790), CYP2 C19 (V9880), CYP 2D6 (V9890), and CYP 3A4 Luciferin-PPXE (V9910) and were adapted for 1,536-well microplates and an automated protocol. The control compounds furafylline for 1A2 (F124), sulfaphenazole for CYP 2C9 (S0758), ketoconazole for CYP 2C19 (K1003), quinidine for 2D6 (Q3625), and ketoconazole for 3A4 (K1003) were purchased from Sigma Aldrich (St. Louis, MO). Recombinant P450 enzymes were obtained from baculovirus constructs expressed in insect cells (BD/Gentest).
Medium-binding white solid Kalypsys plates used. Mixtures kept on ice. 1A2: 10 nM 1A2, 100 uM Luc-ME, 100 mM KPO4; 2C9: 10 nM 2C9, 100 uM Luc-H, 25 mM KPO4; 2C19: 5 nM 2C19, 10 uM Luc-H EGE, 50 mM KPO4; 2D6: 5 nM 2D6, 30 uM Luc-ME EGE, 100 mM KPO4; 3A4: 10 nM, 25 uM Luc-PPXE. All amounts are reflected in their final concentration, working concentration is 2x.
NADPH regeneration solution: 1.3 mM NADP+, 3.3 mM glucose-6-phosphate, 3.3 mM MgCl2, 0.4 U/mL glucose-6-phosphate dehydrogenase for all isozymes, 200 mM KPO4 for 3A4. Mixture prepared at RT but kept on ice during automated run.
RT incubation in auxilliary plate hotel for 1A2, 2D6, and 3A4; 37C for 2C9 and 2C19.
Keywords: P450, CYP1A2, CYP2C19, CYP2C9, CYP2D6, CYP3A4, Luciferase, MLSMR, MLSCN, NIH Roadmap, qHTS, NCGC
As to `CC(C)=C1C(=O)C(c2ccccc2)=C2CN3C(=O)N(CCc4ccccc4)C(=O)[C@]3(Cc3ccccc3)[C@H]21`, the AC50 is 10 µM (active). On to `COCCNc1ccnc(-c2ccccc2C)n1`, for which the activity, negative = inhibition was -5% [at 2.29 µM] (inactive).

As for `CO[C@@H]1COC(=O)[C@H]2CCCN2C(=O)[C@@H](C)COC(=O)C/C=C\[C@H]1C`, the activity, negative = inhibition was 14.2% [at 11.4 µM] (inactive). In the case of `O=c1cc(CF)[nH]c(=S)[nH]1`, the activity, negative = inhibition is 8.7% [at 11.4 µM] (inactive). For the compound `Cc1cc(Nc2ccccc2)nc(N)n1`, the “activity, negative = inhibition” value is -3.06% (inactive).

On to `O=C(NCc1ccc2c(c1)OCO2)C1CC(=O)N(C2CCCC2)C1` (stereo not drawn), for which the “activity, negative = inhibition” value was -25% (inactive). Consider `COC(=O)N1CCC2(CCN(C(=O)Nc3ccc(OC)cc3)CC2)CC1`, for which the “activity, negative = inhibition” value was -9.69% (inactive). Take `CSC1(SC2=NCCN2)SC2(NCCN2)S1`: the activity, negative = inhibition is -10.8% [at 11.4 µM] (inactive).

On to `Cc1ccccc1-c1cncnc1Nc1ccc(F)cc1`, for which the “activity, negative = inhibition” value was -14.2% [at 2.29 µM] (inactive).

Take `NC(=S)c1ccc[n+]([C@@H]2O[C@@H](COP(=O)([O-])OP(=O)(O)OC[C@@H]3O[C@@H](n4cnc5c(N)ncnc54)[C@@H](OP(=O)(O)O)[C@H]3O)[C@@H](O)[C@H]2O)c1`: the “activity, negative = inhibition” value was -19.2% (inactive). Consider `CC(C)OCCCNC(=O)C1CC(=O)N(C2CCCCCCC2)C1` (stereo not drawn), for which the “activity, negative = inhibition” value was -16.8% (inactive).

With `CO[C@H]1[C@H](O[C@H]2O[C@@H](C)[C@@H](O[C@@H]3C[C@](C)(O)[C@H](OC(=O)CC(C)C)[C@H](C)O3)[C@@H](N(C)C)[C@@H]2O)[C@@H](CC=O)C[C@@H](C)[C@@H](O)/C=C\C=C/C[C@@H](C)OC(=O)C[C@H]1OC(C)=O`, the AC50 entry was “inactive”.

Regarding `Cc1c(Br)c([N+](=O)[O-])nn1CC(=O)NCc1ccccn1`, the “activity, negative = inhibition” value is -8.45% (inactive). Consider `O=C(O)CSc1cc(C(F)(F)F)nc(-c2ccccn2)n1`, for which the “activity, negative = inhibition” value is -7.48% (inactive). On the same count and under the same terms, with `COc1ccc(C(=O)N2CCC[C@@]3(CCN(Cc4cc(C(F)(F)F)cc(C(F)(F)F)c4)C3)C2)cc1` the figure was 9.5% (inactive). Turning to `Cn1c(=O)c(-c2ccc(F)cc2)nc2cnc(Oc3ccccc3)nc21`, the “activity, negative = inhibition” value was 13.7% (inactive). With `O=C(c1ccncc1)N1CCC2(CCCN(C(c3ccccc3)c3ccccc3)C2)CC1`, the AC50 is 5.01 µM (active). `COc1cccc(/C=N\NC(=O)C2C(=O)NCC2c2ccccc2)c1O` (stereo not drawn): the concentration at half-maximal activity (AC50) was 14.1 µM (active).

Regarding `O=C(O)c1ccc(C(=O)Nc2cccc3ccccc23)c(C(=O)O)c1`, the activity, negative = inhibition is -2.72% [at 11.4 µM] (inactive).

As for `CCO[C@H]1O[C@@H]([C@H](COCc2ccccc2)OCc2ccccc2)[C@@H](OCc2ccccc2)[C@H]1O`, the AC50 is 10 µM (active).

For `O=C(CSCc1cccc(Br)c1)N/N=C/c1ccc2c(c1)OCO2`, the half-maximal activity concentration (AC50) is 10 µM (active). As to `CO[C@]1(C2=NCCN2)COc2ccccc2O1`, the “activity, negative = inhibition” value was 17.2% (inactive). As to `CN(C)c1ncc2nc(CCc3ccccc3)c(=O)n(Cc3cccs3)c2n1`, the half-maximal activity concentration (AC50) is 15.8 µM (active).

Values taken from PubChem BioAssay AID1851 (National Center for Advancing Translational Sciences (NCATS), 2009).
